This is one part of a sample in which hits are shown more often than they occur.
Pf Dd2 growth: inhibitors of Plasmodium falciparum Dd2 growth; P. falciparum Dd2 growth, SYBR Green, 72 h; AID 1347417; actives 4.3% (n = 120,000); Potency, µM (doses to about 28.9 µM), without a hit: top-dose activity, negative = inhibition, most hits filed as inhibitors; active = well fitted inhibition curve with a large enough effect;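 note: plate controls were DMSO vehicle for no effect and reference drug for full effect; nearly all actives have a fitted effect of over 65% in size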
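Infected erythrocytes (Dd2, 0.3% parasitemia, 2.5% hematocrit final) are added to compound in RPMI-1640/Albumax II medium, grown 72 h at 37C in low oxygen, then lysed with saponin/Triton-X containing SYBR Green and read by fluorescence.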
The depositor's hits bear a star; i = inactive; [ ] = another dose, or the depositor's remark. Potency is the fitted concentration of half-maximal effect.

SMILES	Pf Dd2 growth
CCc1noc(-c2ccn3c(CNC(=O)C4CCCCC4)nnc3c2)n1	i
COc1ccc(C2Cn3nnc(-c4noc(CCc5cccc(OC)c5)n4)c3CO2)cc1 (stereo not drawn)	-18%
COc1ccc(C2Cn3nnc(C(=O)N4CCC(C(=O)NCC5CC5)CC4)c3CO2)cc1 (stereo not drawn)	i
CC(C)(C)OC(=O)N1CCC(c2c(C(=O)NCc3cccc(Cl)c3)cnn2-c2ccc(F)cc2)CC1	11µM*
CC(C)CC(=O)N1CCCCCC1CN1CCC(C)CC1 (stereo not drawn)	i
CCc1ccc(NC(=O)C(=O)NCC(c2cccnc2)N2CCN(C)CC2)cc1 (stereo not drawn)	-16%
O=C(c1c(OCC2CC2)cc(=O)n2c1CCCCC2)N1CCOCC1	62%
Cc1ccc(N(C)S(=O)(=O)c2ccc3[nH]c4c(c3c2)CCCC4)cc1	-17%
CN1CC(=O)N(c2ccccc2)Cc2c(NCCc3ccc(Cl)cc3)ncnc21	i
CCNc1ncc(CN2CCCC(CCc3cccc(C(F)(F)F)c3)C2)cn1 (stereo not drawn)	7.9µM*
COc1ccc(-c2csc3ncnc(Nc4cc(OC)cc(OC)c4)c23)cc1	i
Cc1ccc(N2CCN(c3cc(C)nc4c(-c5ccc(Cl)cc5)c(C)nn34)CC2C)cc1 (stereo not drawn)	i
O=C1CCCCCN1C1CCN(Cc2ccc(F)cc2)CC1	-7%[44.1 µM]
CCOC(=O)C1CCCN(c2ncnc3c2cnn3-c2ccc(C)c(Cl)c2)C1 (stereo not drawn)	62%
Cc1ccc(-n2nc(C(=O)N3CCN(c4ccccc4F)CC3)c(=O)n(C)c2=O)cc1	3%
CC1=NOC(C(=O)N2CCOc3c(O)cc(-c4nc(C)cnc4C)cc3C2)C1 (stereo not drawn)	-13%
CCn1nccc1C(=O)N1CC(Oc2ccccc2-c2nc(CCOC)no2)C1	4.5µM*
CCOC(=O)c1c(S(=O)(=O)N2CCCC(C(=O)N3CCN(c4cccc(C)c4C)CC3)C2)c(C)n(C)c1C (stereo not drawn)	1.1µM*
Cc1cccc(-c2noc(CCC(=O)N3CCC(C)(c4noc(C5CC5)n4)CC3)n2)c1	26%
CC1(c2ccccc2)N(Cc2ccccc2C#N)C(=O)OC12CCN(c1ccncc1)CC2 (stereo not drawn)	11µM*
Cc1ccc(N2CCN(C(=O)[C@@]34CCCC[C@H]3N(C)C(=O)CC4)CC2)cc1	10%
Cc1nnnn1-c1cccc(C(=O)N2CCCC(O)(CN(C)C)CC2)c1 (stereo not drawn)	4%
Cc1noc(-c2ccc(C(C)(C)C)cc2)c1C(=O)NCc1cc(F)cc(F)c1	10µM*
Cc1nnc(N2CCC(C(=O)NC(C)C)CC2)c2nn(-c3ccccc3)c(C)c12	9%
COc1ccc(-c2cc3ccc(O)c(CN4CCCC(C)C4)c3oc2=O)cc1 (stereo not drawn)	1µM*
SMILES	Pf Dd2 growth
C=CCNC(=O)C(NC(=O)c1ccc(OC)cc1)C1CCN(C(=O)c2ccccc2C)CC1 (stereo not drawn)	i
COc1ccc2cc1Nc1ccc(cc1)C[C@H](NCc1ccc(C)o1)C(=O)N(C)[C@@H](C(=O)NCc1ccccc1)C2	0.89µM*
COc1ccc(CC(=O)N(C)Cc2cccc(C(F)(F)F)c2)cc1	20%[44.1 µM]
O=C(O)C[C@@H]1CCN(C(=O)c2ccccc2)C[C@@H]1CC1=NCCc2cc(F)ccc21	3%[44.1 µM]
COc1ccc(CN2CCc3nc(N4CCOCC4)[nH]c(=O)c3CC2)c(OC)c1OC	i[5.79 µM]
Cc1ccc(CC(=O)Nc2ccc(-c3nnc4n3CCCC4)cc2)cc1	i
COCCCNS(=O)(=O)c1cc(-c2onc(C)c2C)ccc1OC	-7%
CN1CCN(C(=O)c2cnn(-c3ccccc3)c2C2CCN(C(=O)OC(C)(C)C)CC2)CC1	-21%
CCCN1C(=O)c2[nH]nc(-c3ccccc3)c2C1c1cccc(O)c1 (stereo not drawn)	-19%
CCN1CCN(CCCNC(=O)Cn2c(-c3cccs3)cc3ccccc32)CC1	-17%
COc1ccc(OCC(O)CN(C)C)c(CN2CCC(c3ccncn3)CC2)c1 (stereo not drawn)	-5%
CCOc1ccc(C2Cn3nnc(-c4nc(-c5ccccc5)no4)c3CO2)cc1 (stereo not drawn)	i
CCCN1CCC2(CCN(C(=O)Nc3ccccc3)CC2)Oc2ccccc21	i
Cc1ccc2oc(=O)n(CCC(=O)NC3CCCN(c4ncccn4)C3)c2c1 (stereo not drawn)	-15%
COC[C@@H]1CN(S(=O)(=O)c2ccc(F)cc2)C[C@H]1c1nc(C)no1	3%
c1ccc(OCc2cc(CC3(NC4CCC4)COC3)no2)cc1	-18%[44.1 µM]
Cc1ccc(Cn2nc3n(c2=O)-c2cc(Cl)ccc2OC3)cc1	15%
Cc1cccc(C(=O)Nc2cc(-c3nc4cccnc4s3)ccc2C)c1	4%
Cc1cccc(-c2ccccc2CN)c1	10µM*
CCc1ccc(S(=O)(=O)c2cn(C)c3cc(N4CCOCC4)c(F)cc3c2=O)cc1	-19%
CCOC(=O)c1ccc(NC(=O)N2Cc3[nH]cnc3C[C@H]2c2nc(-c3ccc(OC(F)(F)F)cc3)no2)cc1	i
CC1=C[C@@H](CN2CCN(c3cnccn3)CC2)[C@H](C(C)C)C[C@H]1Cc1nnc(-c2ccc([N+](=O)[O-])cc2)o1	i
O=C(NC1CCOCC1)c1cccc(S(=O)(=O)N2CCC[C@H]2CO)c1	5%
CCc1noc(-c2cn(C3CCN(C(=O)c4ccsc4)CC3)nn2)n1	i
CNCC(=O)N1CCCC(c2nnc(CN3CCOCC3)n2C)C1 (stereo not drawn)	2%
SMILES	Pf Dd2 growth
O=C(Nc1ccc(F)c(F)c1)c1cc(S(=O)(=O)N2CCc3ccccc32)ccc1F	10%
CCn1c(CN2CCN(C)CC2)nc2ccccc21	-23%
CC(=O)N1CCC(N2CC[C@@H](CO)N(C)c3ncccc3C2)CC1	0%[44.1 µM]
CN(C)S(=O)(=O)N1CCOc2ccc(CCC(=O)NCC3CC3)cc2C1	-1%
COc1ccccc1CC(=O)N1CCC2(CC1)N=C(c1ccc(Cl)cc1)NO2	-35%
CCOc1ccccc1CN1CCc2n[nH]c(=O)n2CC1	i
c1ccc(OCc2cc(CC3(NCc4cccnc4)COC3)no2)cc1	-25%[44.1 µM]
Cc1ccc(-c2cc(-c3cccnc3)c3cncn3c2)cn1	i
Cc1nc(N2CCC(NC(=O)c3ccco3)CC2)cc(C(F)(F)F)n1	i
O=C1NCCCCCCN(S(=O)(=O)c2ccccc2)[C@H]2CCCC[C@@H]12	i
COc1cccc(NC(=O)c2cccc3c(=O)c4c([nH]c23)CCCC4)c1	0.89µM*
Cc1cccc(CNCc2ccccc2OCC(O)CN2CCSCC2)c1 (stereo not drawn)	1.6µM*
CCC(=O)Nc1ccc(-c2c(-c3ccc(F)cc3)nn(-c3ccc(F)cc3)c2OC(C)=O)cc1	-23%
CN(C)C(=O)N1CCCC(CCc2ccccc2C(F)(F)F)C1 (stereo not drawn)	-24%
CC1=NOC2(CCN(C(=O)c3ccccc3)CC2)C1	13%[44.1 µM]
O=C(Nc1ccc(Oc2ccccc2)cc1)O[C@@H]1CO[C@H]2[C@@H]1OC[C@@H]2NC(=S)Nc1cccc2ccccc12	13µM*
